High-throughput results deposited in PubChem BioAssay by National Center for Advancing Translational Sciences (NCATS).
An excerpt weighted towards active compounds, which were near 19% of everything screened.
TGFb inhibitor = qHTS for Inhibitors of TGF-b | Potency, µM (highest dose often 46.1 µM), without a hit: top-dose activity, negative = inhibition, actives largely listed as inhibitors | HepG2 CAGA-GFP TGF-b/SMAD3 reporter, GFP fluorescence, 18 h; TGF-beta stimulated, 500 pg/mL final | AID 588855, 2011 | 1.2% of 410,000 active; note: potency is the fitted concentration of half-maximal effect; % is set by controls: 0 for no effect and ±100 for the full control effect; nearly all actives have a fitted effect of over 65% in size
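Using HEPG2 CAGA-GFP reporter cells at 1000 cells/well, we pinned test compounds, stimulated with recombinant TGF-beta (500 pg/mL final) and measured total well GFP after 18 h.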
TDP1 cell CPT = qHTS for Inhibitors of human tyrosyl-DNA phosphodiesterase 1 (TDP1): qHTS in cells in presence of CPT; chicken DT40 Tdp1-/-;hTDP1 cells + 20 nM CPT, ATP luminescence, 48 h; Potency, µM (titrated, usually from 46.2 µM), without a hit: at the highest dose activity change, negative = growth inhibition, hits mostly inhibitors; 12% of 420,000 active; AID 686979, 2013; note: potency is the fitted concentration of half-maximal effect; % is set by controls: 0 for no effect and ±100 for the full control effect; nearly all actives have a fitted effect of over 55% in size
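Chicken DT40 Tdp1-/- cells stably complemented with human TDP1 were seeded at 400 cells/well in medium containing 20 nM camptothecin, exposed to pin-transferred compounds, and grown at 37 °C for at least 48 hr. Viability was read as ATP luminescence.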
TDP1 inh = qHTS Assay for Inhibitors of Tyrosyl-DNA Phosphodiesterase (TDP1); Tyrosyl-DNA phosphodiesterase 1 (Homo sapiens), Q9NUW8; recombinant TDP1, AlphaScreen DNA substrate cleavage; Potency, µM (top dose mostly 130 µM), without a hit: top-dose activity change, negative = inhibition, most hits filed as inhibitors; 0.28% of 350,000 active; AID 485290, 2010; note: potency is the fitted concentration of half-maximal effect; % is set by controls: 0 for no effect and ±100 for the full control effect; nearly all actives have a fitted effect of over 40% in size
Target sequence (Q9NUW8 whole entry, looked up): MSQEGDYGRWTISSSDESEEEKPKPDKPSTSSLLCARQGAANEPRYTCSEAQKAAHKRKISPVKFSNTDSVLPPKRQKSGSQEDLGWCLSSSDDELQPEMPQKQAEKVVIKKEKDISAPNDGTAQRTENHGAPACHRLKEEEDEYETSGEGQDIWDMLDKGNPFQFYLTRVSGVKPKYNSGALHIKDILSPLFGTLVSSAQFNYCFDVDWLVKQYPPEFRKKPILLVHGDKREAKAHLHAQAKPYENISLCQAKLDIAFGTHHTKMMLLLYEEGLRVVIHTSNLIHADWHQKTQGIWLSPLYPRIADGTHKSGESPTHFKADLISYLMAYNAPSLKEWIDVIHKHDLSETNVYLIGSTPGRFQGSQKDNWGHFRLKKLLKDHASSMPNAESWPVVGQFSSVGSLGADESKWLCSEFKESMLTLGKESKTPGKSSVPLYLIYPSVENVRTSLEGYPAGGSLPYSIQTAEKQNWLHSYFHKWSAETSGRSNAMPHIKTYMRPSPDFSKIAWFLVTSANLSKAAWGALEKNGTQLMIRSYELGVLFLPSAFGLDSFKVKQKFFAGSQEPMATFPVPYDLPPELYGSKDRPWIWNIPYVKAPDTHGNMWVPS
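Signal: AlphaScreen proximity between streptavidin donor and anti-FITC acceptor beads on intact substrate. Reaction: Tdp1 1 nM, substrate 15 nM final, 5 min RT after 15 min compound preincubation.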
DT40 TDP1 no CPT = qHTS for Inhibitors of human tyrosyl-DNA phosphodiesterase 1 (TDP1): qHTS in cells in absence of CPT | Potency, µM (top dose mostly 46.2 µM), without a hit: at the top dose activity change, negative = growth inhibition, most hits filed as inhibitors | DT40 Tdp1-/- hTDP1 cells, no CPT, ATP luminescence, 48 h | 15% of 420,000 active | AID 686978, 2013; note: potency is the fitted concentration of half-maximal effect; % is set by controls: 0 for no effect and ±100 for the full control effect; nearly all actives have a fitted effect of over 55% in size
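Cells were dispensed at 400 per well, compounds added by pin tool, plates incubated ≥48 hr at 37 °C, then CellTiter-Glo added for 30 min at room temperature before luminescence reading. Line: DT40 Tdp1-/- complemented with hTDP1; camptothecin omitted.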
HepG2 tox = qHTS for Inhibitors of TGF-b: Cytotox Counterscreen. HepG2 CAGA-GFP viability, ATP luminescence, 18 h. Potency, µM (series often up to 46.1 µM), without a hit: top-dose activity change, negative = cytotoxicity, actives largely listed as cytotoxic. 0.76% of 410,000 active. AID 588856, 2011; note: potency is the fitted concentration of half-maximal effect
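CellTiter-Glo luminescence gave cytotoxicity after 18 hours at 37 degrees C. The cells were HepG2 CAGA-GFP in 1% FBS DMEM, stimulated with 500 pg/mL TGF-beta after compound addition. %Activity was normalised to no-cell wells (complete cell-killing) and DMSO (no toxicity), and curves were fitted and classified.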
IL1B secr inh = qHTS for Inhibitors of Inflammasome Signaling: IL-1-beta AlphaLISA Primary Screen; activity change, % at 57.5 µM; THP-1 LPS/ATP IL-1B secretion, AlphaLISA, 16 h; active compounds read low; 4.7% of 360,000 active; AID 743279, 2014; in the data active = activity change below about -50%; inconclusive = mostly about -30% to -49%; note: % is set by controls: 0 for no effect and ±100 for the full control effect
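THP-1 cells pretreated 1 hr with compounds (up to 57.5 uM final), then stimulated with LPS (250 ng/mL final) plus ATP (1.25 mM final); secreted IL-1B measured by AlphaLISA after 16 hr, decreased signal indicating inhibition.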
Starred values were filed as active, the others as inactive; i = inactive; u = inconclusive; x = not tested or not shown; ! = not confirmed by another sample; [ ] = another dose, or the depositor's remark. Unless noted, calls come from the whole dose curve; as a rule, active = well fitted curve in the direction sought with a large enough effect; inconclusive = small, poorly fitted or top-dose-only effect, or another doubt; inactive = no such curve, though single readings can be large; an effect the other way counts as inactive or inconclusive.

SMILES	TGFb inhibitor	TDP1 cell CPT	TDP1 inh	DT40 TDP1 no CPT	HepG2 tox	IL1B secr inh
COc1cccc(CNc2ncnc3cc(Cl)ccc23)c1	-9%	u	5%	u	-1%	-2
CC(=O)Nc1cc(-c2cccc(NS(C)(=O)=O)c2)cn2c(-c3cccc(C(C)=O)c3)cnc12	9%	16µM*	x	18µM*	-22%	64
Cc1ccc(S(=O)(=O)N2CCN(c3nc(-c4ncco4)nc4ccccc34)CC2)cc1	x	11µM*	3%	11µM*	x	x
CC(Sc1ncc(S(=O)(=O)c2ccc(C(C)C)cc2)c(N)n1)C(=O)Nc1ccccc1 (configuration not stated)	u	16µM*	6%	26µM*	-33%	x
COc1ccc(CCN2CCCC(CN(C)Cc3cc(OC)ccc3OC)C2)cc1 (configuration not stated)	5%	u	x	u	-38%	u
N=C(N)SCCc1ccc(OCc2ccc([N+](=O)[O-])cc2)cc1	x	8.4µM*	7%	u	x	x
CC1CCCCC1NC(=O)COC(=O)CNC(=O)c1cccc(F)c1 (configuration not stated)	u	13%	8%	3%	-18%	25
Cc1cc2c(cc1NS(=O)(=O)c1cccc(C#N)c1)n(C)c(=O)c(=O)n2C	-8%	4%	7%	u	-3%	x
Cc1ccc(Cl)cc1NC(=O)c1ccc2snnc2c1	3%	-17%	-3%	-8%	-22%	x
COc1ccc(N2CCN(C(=O)COC(=O)c3ccccc3OCc3ccc(F)cc3)CC2)cc1	6%	u	10%	u	4%	13
C/C=C1/C(=O)C[C@@H]2[C@H]3CCC4=CC(=O)CC[C@]4(C)[C@@H]3CC[C@]12C	x	u	11%	15µM*	x	x
COc1ccccc1C(=O)NC(=S)/C=C1/N(C)c2ccccc2C1(C)C	22µM*	u	3%	u	-3%	u
Cc1ccc2oc(=O)c3cnn(CC(=O)N4CCN(c5ccccc5F)CC4)c3c2c1	-20%	u	1%	21µM*	-17%	x
O=C(O)c1ccc2c(c1)C(=O)/C(=C\c1ccco1)C2=O	-9%	u	7.1µM*	18%	0%	1
CC12CCC(=O)C=C1CCC1C2CCC2(C)C(c3csc(N)n3)CCC12 (configuration not stated)	13µM*	5.8µM*	x	5.8µM*	8%	-82*
COC(=O)CSc1ncnc2c1sc1nc3c(cc12)COC(C)(C)C3	10%	-18%	0%	u	3%	-8
CCn1cnc2cc(NCc3ccc(OC)cc3)ccc21	15%	-25%	6%	u	2%	1
COc1ccc(N(C)S(=O)(=O)c2cccc(C(=O)Nc3ccc4c(c3)OCCO4)c2)cc1	-1%	16µM*	3%	15µM*	-10%	-14
COc1ccc(CNC(=O)C2(C)Cc3c(-c4ccc5c(c4)OCO5)ccnc3O2)cc1OC (configuration not stated)	13%	u	x	16µM*	-3%	24
Cc1ccccc1C(=O)N/N=C/c1ccc(OCC(=O)N2CCCCC2)cc1	-27%	-28%	3%	u	-6%	7
Cc1ccc(C2=NC(C(F)(F)F)(C(F)(F)F)c3c(n(-c4ccc(F)cc4)c(=O)[nH]c3=O)N2)cc1	u	23µM*	6%	23µM*	-15%	36
CCOC(=O)/C(=C/C=C1\Sc2cc(OCC)c(OCC)cc2N1CC)C(C)=O	199%	7.3µM*	3%	4.6µM*	-6%	-2
Cc1ccc2c(=O)cc(C(=O)Nc3ccc(S(=O)(=O)N4CCCCCC4)cc3)oc2c1	2%	-8%	5%	-7%	4%	x
CN(C)C(=S)Nc1nc2ccccc2s1	u	3.7µM*	7%	2.6µM*	-6%	20
O=C(NCCc1ccccc1)C1=CCN(S(=O)(=O)c2ccccc2)CC1	-5%	-20%	0%	0%	-2%	25
SMILES	TGFb inhibitor	TDP1 cell CPT	TDP1 inh	DT40 TDP1 no CPT	HepG2 tox	IL1B secr inh
COc1ccc(C2=NOC(C(=O)Nc3ccc(C)cc3)C2)cc1OC (configuration not stated)	u	-24%	5%	-30%	2%	3
CCCNC1=C(N(C(C)=O)c2cccc(F)c2)C(=O)c2ccccc2C1=O	u	2.6µM*	7%	2.1µM*	7.9µM*	-84*
O=S(=O)(NCC(c1ccco1)N1CCN(c2ccc(F)cc2)CC1)c1cc(F)ccc1F (configuration not stated)	-3%	18µM*	5%	16µM*	-12%	x
COc1ccc(-c2noc(C3CC(=O)N(c4cc(C)cc(C)c4)C3)n2)cc1 (configuration not stated)	10%	2%	7%	0%	-1%	x
CCC(=O)N1CCc2cc(S(=O)(=O)NC(CC(C)C)C(=O)NCc3cccc(OC)c3)ccc21 (configuration not stated)	1%	-2%	2%	-14%	-3%	x
CCC(=O)N(CC(=O)Nc1sc(C)c(C)c1C(N)=O)C1CCCC1	-2%	23µM*	5%	13µM*	0%	17
Cc1ccc(-c2nc(S(=O)(=O)c3ccccc3)c(N3CCN(c4ccccc4)CC3)o2)cc1	u	u	4%	u	-2%	x
Cc1oc(-c2cccc(Cl)c2)nc1CN1CCC(C(=O)NC(C)C)CC1	10%	-16%	5%	-8%	3%	x
Nc1c(C(=O)Nc2ccc(F)cc2)sc2nc(-c3ccco3)ccc12	-24%	u	-7%	u	-53%	-4
Cc1c(-c2ccccc2)n(-c2ccccc2O)c2nc3c(c(=O)n(C)c(=O)n3C)n12	4%	x	1%	x	-14%	x
O=[N+]([O-])c1ccc(C2=NN(CCO)C(=Nc3ccc(OC(F)(F)F)cc3)SC2)cc1	u	18µM*	11%	21µM*	-67%	-63*
O=C(Nc1nc(-c2ccccc2)cs1)c1ccc2c(c1)S(=O)(=O)c1ccccc1C2=O	-4%	u	3%	u	-9%	5
CS(=O)(=O)c1ccccc1C(=O)N(CCC1=CCCCC1)c1c(N)n(Cc2ccccc2)c(=O)[nH]c1=O	3%	29µM*	14%	u	-41%	-5
O=C(C1CCC(=O)N(C2CC2)C1)N1CCN(c2ccccc2Cl)CC1 (configuration not stated)	1%	6%	3%	6%	4%	10
